Laboratory results taken from PubChem BioAssay (NCI).
This is part of a sample that, as a whole, favours compounds with a hit. Of some 79,000 tested, about 15% had one in any assay. Unmarked numbers belong to inactive results. Active and inactive are the calls of the source. Rule as the data show it: active = growth inhibition above about 70%; inactive = the rest.

Assay: NCI Yeast Anticancer Drug Screen. Data for the bub3 strain (AID 167)
Details: S. cerevisiae bub3 mutant strain, at 5.0 µM (retest, dose inferred, filed as 0.5), active compounds read high
How it was run: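 Screening used yeast with an engineered genetic alteration affecting cell cycle control. Compound-exposed cultures were compared with vehicle cultures, and reduced growth was taken as inhibition.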

Q: With `O=[N+]([O-])c1ccc(N2N=NC(CN3CCOCC3)C2N2CCOCC2)cc1` (stereo not drawn) as the compound, how does the growth inhibition read?
A: 2%

Q: For `FC(F)(F)c1ccccc1NC(=S)SCc1ccco1`, which growth inhibition is on record?
A: 8%

Q: With `O=C(c1ccc(Cl)cc1)C1N=NCC1c1ccccc1` (stereo not drawn) as the compound, how does the growth inhibition read?
A: 4%

Q: For `COc1cc(C2c3cc4c(cc3[C@@H](OCCN)[C@H]3COC(=O)C23)OCO4)cc(OC)c1O` (stereo partly drawn), which growth inhibition is on record?
A: 24%

Q: Which growth inhibition does the source give for `CC(C)(C)c1cc2c(c(C(C)(C)C)c1O)CC(=O)O2` here?
A: -32%

Q: For `CCCCCCCCCCCCCCCCCCSSCCCCCCCCCCCCCCCCCC`, which growth inhibition is on record?
A: 2%

Q: With `c1ccc2c(c1)OCC(CNCCNCC1COc3ccccc3O1)O2` (stereo not drawn) as the compound, how does the growth inhibition read?
A: 43%

Q: For `CC(=O)C(C(C)=O)C1C=CC=CC=C1`, which growth inhibition is on record?
A: -73%

Q: With `c1ccc2c(c1)ccc1c[n+]3c4ccccc4ccc3n12` as the compound, how does the growth inhibition read?
A: 55%

Q: Which growth inhibition does the source give for `CC(=O)C(=C(I)I)c1ccccc1` here?
A: -34%

Q: Which growth inhibition does the source give for `O=C1c2ccccc2CN1Cc1ccc(Cl)c(Cl)c1` here?
A: 3%

Q: For `CC1CC(N)=NC1C(=O)NCCC#N` (stereo not drawn), which growth inhibition is on record?
A: 25%

Q: Which growth inhibition does the source give for `CC(=O)CC(C)=NCCN=C(C)CC(C)=O.[Pd]` here?
A: -1%

Q: With `CCOc1ccccc1NC1=C(Cl)C(=O)c2ccccc2C1=O` as the compound, how does the growth inhibition read?
A: 99% (active)

Q: Which growth inhibition does the source give for `CCN1C2=NCCN2S(=O)(=O)c2ccccc21` here?
A: 13%

Q: Which growth inhibition does the source give for `O=C(Cc1nc2ccccc2s1)C(=O)Nc1ccc(Cl)cc1` here?
A: 5%

Q: With `O=C(CCn1[nH]c(=O)c(Cl)c(Cl)c1=O)NNc1ccc([N+](=O)[O-])cc1[N+](=O)[O-]` as the compound, how does the growth inhibition read?
A: 1%

Q: For `COc1cccc(C2c3cc4c(cc3OC(NNc3ccccc3)C2C)OCO4)c1OC` (stereo not drawn), which growth inhibition is on record?
A: 4%

Q: Which growth inhibition does the source give for `COc1ccc(-c2cc3ccccc3c(=O)n2Cc2ccccc2)cc1` here?
A: 8%

Q: With `CN(C)CCCNCC(=O)Nc1ccc(S(=O)(=O)c2ccc(NC(=O)CNCCCN(C)C)cc2)cc1` as the compound, how does the growth inhibition read?
A: 2%

Q: With `O=C1NN=C(c2ccc(Cl)cc2)CC1C1C(=O)N(c2ccccc2)N=C1c1ccccc1` (stereo not drawn) as the compound, how does the growth inhibition read?
A: 97% (active)

Q: Which growth inhibition does the source give for `Cc1ccc(S(=O)(=O)NCCSSCCNS(=O)(=O)c2ccc(C)cc2)cc1` here?
A: 1%

Q: With `O=C(CC(=O)c1ccccc1)CC(=O)c1ccccc1Br` as the compound, how does the growth inhibition read?
A: -1%

Q: For `Nc1ncc2ccccc2c1-c1ccc(NC(=O)CCCl)cc1`, which growth inhibition is on record?
A: 6%

Q: With `CC1=NC(=Cc2cccc(Cl)c2)C(=O)N1n1c(-c2ccccc2)nc2ccccc2c1=O` as the compound, how does the growth inhibition read?
A: -9%

Q: Which growth inhibition does the source give for `CCCOC(=O)CCCC(=O)N(CC)CC` here?
A: -4%

Q: Which growth inhibition does the source give for `C=C1C(=O)[C@@]23CC[C@H]4[C@@](C)(CCC[C@@]4(C)C(=O)OC)[C@@H]2CC[C@]1(O)C3` here?
A: 94% (active)

Q: For `CCCCN(CCCC)CCC(=O)c1ccc2c(ccc3ccccc32)c1`, which growth inhibition is on record?
A: 47%

Q: With `CC1CCC2(C)C(CC=C(C=O)C2(O)C=O)C12CO2` (stereo not drawn) as the compound, how does the growth inhibition read?
A: 99% (active)

Q: For `CN(C)CC1CC/C(=C\c2ccc(Cl)c(Cl)c2)C1=O` (stereo not drawn), which growth inhibition is on record?
A: 74% (active)

Q: With `CCS(=O)(=O)c1ccc(NC(=O)OC2CCCCCCC2)cc1` as the compound, how does the growth inhibition read?
A: 6%

Q: With `CC(=O)OC1CCCCCCCCCCC12OCCO2` (stereo not drawn) as the compound, how does the growth inhibition read?
A: 1%

Q: Which growth inhibition does the source give for `CC(=O)OCc1cc2c(s1)C(=O)c1sccc1C2=O` here?
A: 41%

Q: For `O=C1C=CC(=O)c2nc3ccccc3nc21`, which growth inhibition is on record?
A: -1%

Q: For `Cc1ccccc1C1c2c(C)cccc2C(=O)CC1CC(=O)O` (stereo not drawn), which growth inhibition is on record?
A: 6%

Q: For `CCOC(=O)c1c(N)sc2c1CCCCC2`, which growth inhibition is on record?
A: -71%

Q: Which growth inhibition does the source give for `CCCCC(O)CCCC` here?
A: 43%

Q: Which growth inhibition does the source give for `Nc1nn2c(C(Br)Br)cc(C(Br)Br)nc2c1[N+](=O)[O-]` here?
A: 100% (active)

Q: For `COC(=O)c1n[nH]c(C(C)C)c1N=NN(C)C`, which growth inhibition is on record?
A: -38%

Same assay, conditions: S. cerevisiae bub3 mutant strain, at 50.0 µM (retest, dose inferred, filed as 5.0), active compounds read high

Q: Which growth inhibition does the source give for `O=[N+]([O-])c1ccc(N2N=NC(CN3CCOCC3)C2N2CCOCC2)cc1` (stereo not drawn) here?
A: 32%

Q: Which growth inhibition does the source give for `FC(F)(F)c1ccccc1NC(=S)SCc1ccco1` here?
A: 33%

Q: With `O=C(c1ccc(Cl)cc1)C1N=NCC1c1ccccc1` (stereo not drawn) as the compound, how does the growth inhibition read?
A: 85% (active)

Q: With `COc1cc(C2c3cc4c(cc3[C@@H](OCCN)[C@H]3COC(=O)C23)OCO4)cc(OC)c1O` (stereo partly drawn) as the compound, how does the growth inhibition read?
A: 44%

Q: With `CC(C)(C)c1cc2c(c(C(C)(C)C)c1O)CC(=O)O2` as the compound, how does the growth inhibition read?
A: 97% (active)

Q: With `CCCCCCCCCCCCCCCCCCSSCCCCCCCCCCCCCCCCCC` as the compound, how does the growth inhibition read?
A: 1%

Q: For `c1ccc2c(c1)OCC(CNCCNCC1COc3ccccc3O1)O2` (stereo not drawn), which growth inhibition is on record?
A: 55%

Q: For `CC(=O)C(C(C)=O)C1C=CC=CC=C1`, which growth inhibition is on record?
A: 86% (active)

Q: Which growth inhibition does the source give for `c1ccc2c(c1)ccc1c[n+]3c4ccccc4ccc3n12` here?
A: 93% (active)

Q: Which growth inhibition does the source give for `CC(=O)C(=C(I)I)c1ccccc1` here?
A: 83% (active)

Q: With `O=C1c2ccccc2CN1Cc1ccc(Cl)c(Cl)c1` as the compound, how does the growth inhibition read?
A: 92% (active)

Q: For `CC1CC(N)=NC1C(=O)NCCC#N` (stereo not drawn), which growth inhibition is on record?
A: -12%

Q: For `CC(=O)CC(C)=NCCN=C(C)CC(C)=O.[Pd]`, which growth inhibition is on record?
A: 60%

Q: For `CCOc1ccccc1NC1=C(Cl)C(=O)c2ccccc2C1=O`, which growth inhibition is on record?
A: 97% (active)

Q: For `CCN1C2=NCCN2S(=O)(=O)c2ccccc21`, which growth inhibition is on record?
A: 11%

Q: With `O=C(Cc1nc2ccccc2s1)C(=O)Nc1ccc(Cl)cc1` as the compound, how does the growth inhibition read?
A: -2%

Q: With `O=C(CCn1[nH]c(=O)c(Cl)c(Cl)c1=O)NNc1ccc([N+](=O)[O-])cc1[N+](=O)[O-]` as the compound, how does the growth inhibition read?
A: 19%

Q: With `COc1cccc(C2c3cc4c(cc3OC(NNc3ccccc3)C2C)OCO4)c1OC` (stereo not drawn) as the compound, how does the growth inhibition read?
A: 94% (active)

Q: For `COc1ccc(-c2cc3ccccc3c(=O)n2Cc2ccccc2)cc1`, which growth inhibition is on record?
A: 63%

Q: With `CN(C)CCCNCC(=O)Nc1ccc(S(=O)(=O)c2ccc(NC(=O)CNCCCN(C)C)cc2)cc1` as the compound, how does the growth inhibition read?
A: 89% (active)

Q: Which growth inhibition does the source give for `O=C1NN=C(c2ccc(Cl)cc2)CC1C1C(=O)N(c2ccccc2)N=C1c1ccccc1` (stereo not drawn) here?
A: 95% (active)

Q: Which growth inhibition does the source give for `Cc1ccc(S(=O)(=O)NCCSSCCNS(=O)(=O)c2ccc(C)cc2)cc1` here?
A: 95% (active)

Q: With `O=C(CC(=O)c1ccccc1)CC(=O)c1ccccc1Br` as the compound, how does the growth inhibition read?
A: 96% (active)

Q: With `Nc1ncc2ccccc2c1-c1ccc(NC(=O)CCCl)cc1` as the compound, how does the growth inhibition read?
A: 59%

Q: For `CC1=NC(=Cc2cccc(Cl)c2)C(=O)N1n1c(-c2ccccc2)nc2ccccc2c1=O`, which growth inhibition is on record?
A: 86% (active)

Q: Which growth inhibition does the source give for `CCCOC(=O)CCCC(=O)N(CC)CC` here?
A: -3%

Q: Which growth inhibition does the source give for `C=C1C(=O)[C@@]23CC[C@H]4[C@@](C)(CCC[C@@]4(C)C(=O)OC)[C@@H]2CC[C@]1(O)C3` here?
A: 99% (active)

Q: For `CCCCN(CCCC)CCC(=O)c1ccc2c(ccc3ccccc32)c1`, which growth inhibition is on record?
A: 98% (active)

Q: For `CC1CCC2(C)C(CC=C(C=O)C2(O)C=O)C12CO2` (stereo not drawn), which growth inhibition is on record?
A: 54%

Q: With `CN(C)CC1CC/C(=C\c2ccc(Cl)c(Cl)c2)C1=O` (stereo not drawn) as the compound, how does the growth inhibition read?
A: 99% (active)

Q: For `CCS(=O)(=O)c1ccc(NC(=O)OC2CCCCCCC2)cc1`, which growth inhibition is on record?
A: -30%

Q: For `CC(=O)OC1CCCCCCCCCCC12OCCO2` (stereo not drawn), which growth inhibition is on record?
A: 96% (active)

Q: Which growth inhibition does the source give for `CC(=O)OCc1cc2c(s1)C(=O)c1sccc1C2=O` here?
A: 60%

Q: With `O=C1C=CC(=O)c2nc3ccccc3nc21` as the compound, how does the growth inhibition read?
A: 98% (active)

Q: Which growth inhibition does the source give for `Cc1ccccc1C1c2c(C)cccc2C(=O)CC1CC(=O)O` (stereo not drawn) here?
A: 67%

Q: With `CCOC(=O)c1c(N)sc2c1CCCCC2` as the compound, how does the growth inhibition read?
A: -42%

Q: For `CCCCC(O)CCCC`, which growth inhibition is on record?
A: 91% (active)

Q: With `Nc1nn2c(C(Br)Br)cc(C(Br)Br)nc2c1[N+](=O)[O-]` as the compound, how does the growth inhibition read?
A: 100% (active)

Q: With `COC(=O)c1n[nH]c(C(C)C)c1N=NN(C)C` as the compound, how does the growth inhibition read?
A: 96% (active)
